Assay results: the supplement of paper PMC11732987, “Enantioselective OTUD7B fragment discovery through chemoproteomics screening and high-throughput optimisation” (Communications Chemistry, 2025)

Key:
Assay in all cases: log2 ratio of Biotin-Ahx-Ub-VS probe labelling (fragment/DMSO); higher = less target engagement (more negative = stronger competition), active = hit call of the paper (q ≤ 0.05, log2 ratio ≤ -1)
Conditions in all cases: compound concentration: 200 uM; treatment time: 3 h
USP19 = target: T1, USP19 (UniProt O94966)
T1 sequence (whole entry): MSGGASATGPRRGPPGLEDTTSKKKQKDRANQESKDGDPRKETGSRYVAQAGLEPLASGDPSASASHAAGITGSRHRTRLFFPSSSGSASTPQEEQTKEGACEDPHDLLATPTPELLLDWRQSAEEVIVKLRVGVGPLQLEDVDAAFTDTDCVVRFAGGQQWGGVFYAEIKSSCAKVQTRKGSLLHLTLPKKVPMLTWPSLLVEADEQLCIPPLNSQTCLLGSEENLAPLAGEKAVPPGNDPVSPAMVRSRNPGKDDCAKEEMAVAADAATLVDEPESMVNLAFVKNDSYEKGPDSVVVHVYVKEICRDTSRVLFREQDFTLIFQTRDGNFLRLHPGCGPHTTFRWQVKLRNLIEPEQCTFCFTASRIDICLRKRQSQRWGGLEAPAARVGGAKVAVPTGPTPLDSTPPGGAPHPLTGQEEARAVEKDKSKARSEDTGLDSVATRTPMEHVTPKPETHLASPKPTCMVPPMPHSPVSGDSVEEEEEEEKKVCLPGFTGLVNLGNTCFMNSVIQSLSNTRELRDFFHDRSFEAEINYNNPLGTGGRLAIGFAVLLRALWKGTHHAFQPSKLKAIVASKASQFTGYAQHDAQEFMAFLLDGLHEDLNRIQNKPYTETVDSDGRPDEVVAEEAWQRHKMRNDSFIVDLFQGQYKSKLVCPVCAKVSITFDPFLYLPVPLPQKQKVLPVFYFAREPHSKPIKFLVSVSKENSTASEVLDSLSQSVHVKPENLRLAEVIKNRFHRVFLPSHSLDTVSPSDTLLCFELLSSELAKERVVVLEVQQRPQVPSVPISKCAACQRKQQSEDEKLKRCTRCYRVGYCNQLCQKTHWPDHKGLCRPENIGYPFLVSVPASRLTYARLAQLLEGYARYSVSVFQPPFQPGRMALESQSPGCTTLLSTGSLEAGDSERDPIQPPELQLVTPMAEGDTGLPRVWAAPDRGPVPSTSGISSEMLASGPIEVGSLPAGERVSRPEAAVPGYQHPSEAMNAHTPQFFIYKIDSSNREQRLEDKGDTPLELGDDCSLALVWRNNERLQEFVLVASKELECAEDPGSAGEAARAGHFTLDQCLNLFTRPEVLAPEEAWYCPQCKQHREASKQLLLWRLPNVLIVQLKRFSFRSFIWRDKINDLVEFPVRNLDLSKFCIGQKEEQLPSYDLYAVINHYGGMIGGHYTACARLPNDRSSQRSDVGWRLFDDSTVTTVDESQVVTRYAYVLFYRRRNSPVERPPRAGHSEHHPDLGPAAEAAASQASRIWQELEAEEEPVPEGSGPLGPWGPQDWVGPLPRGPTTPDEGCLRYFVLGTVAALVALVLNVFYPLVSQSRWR
Method in brief: (§1)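 Labelled DUBs from HEK293T lysate were NeutrAvidin-enriched, digested with LysC and trypsin, and run by diaPASEF LC-MS/MS. Before that, each 495 µg sample in Tris/CHAPS/IGEPAL buffer with protease inhibitors was treated in triplicate with fragment at 200 µM or vehicle for 3 h, then with Biotin-Ahx-Ub-VS at 0.5 µM final for 1 h. Values are average log2 ratios of fragment over vehicle by unpaired t-test, based on global-median-normalised Spectronaut label-free quantities from proteins with ≥2 unique peptides.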

USP22 = target: T2, USP22 (UniProt Q9UPT9)
T2 sequence (whole entry): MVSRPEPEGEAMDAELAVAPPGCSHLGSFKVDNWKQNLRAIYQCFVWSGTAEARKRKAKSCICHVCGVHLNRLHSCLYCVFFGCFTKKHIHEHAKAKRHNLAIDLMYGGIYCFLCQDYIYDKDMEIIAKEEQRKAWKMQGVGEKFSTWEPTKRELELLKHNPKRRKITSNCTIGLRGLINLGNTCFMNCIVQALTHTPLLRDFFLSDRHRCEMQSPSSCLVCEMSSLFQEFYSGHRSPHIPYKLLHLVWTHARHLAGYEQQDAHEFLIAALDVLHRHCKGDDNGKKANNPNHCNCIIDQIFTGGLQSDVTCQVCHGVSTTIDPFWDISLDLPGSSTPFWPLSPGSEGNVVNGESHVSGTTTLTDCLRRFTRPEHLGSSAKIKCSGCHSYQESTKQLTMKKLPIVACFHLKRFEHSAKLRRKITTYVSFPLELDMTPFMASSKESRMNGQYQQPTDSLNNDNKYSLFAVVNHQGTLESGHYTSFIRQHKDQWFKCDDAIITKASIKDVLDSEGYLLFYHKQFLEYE
Method in brief: as §1

USP24 = USP24 (UniProt Q9UPU5)
Sequence of USP24 (Q9UPU5 whole entry): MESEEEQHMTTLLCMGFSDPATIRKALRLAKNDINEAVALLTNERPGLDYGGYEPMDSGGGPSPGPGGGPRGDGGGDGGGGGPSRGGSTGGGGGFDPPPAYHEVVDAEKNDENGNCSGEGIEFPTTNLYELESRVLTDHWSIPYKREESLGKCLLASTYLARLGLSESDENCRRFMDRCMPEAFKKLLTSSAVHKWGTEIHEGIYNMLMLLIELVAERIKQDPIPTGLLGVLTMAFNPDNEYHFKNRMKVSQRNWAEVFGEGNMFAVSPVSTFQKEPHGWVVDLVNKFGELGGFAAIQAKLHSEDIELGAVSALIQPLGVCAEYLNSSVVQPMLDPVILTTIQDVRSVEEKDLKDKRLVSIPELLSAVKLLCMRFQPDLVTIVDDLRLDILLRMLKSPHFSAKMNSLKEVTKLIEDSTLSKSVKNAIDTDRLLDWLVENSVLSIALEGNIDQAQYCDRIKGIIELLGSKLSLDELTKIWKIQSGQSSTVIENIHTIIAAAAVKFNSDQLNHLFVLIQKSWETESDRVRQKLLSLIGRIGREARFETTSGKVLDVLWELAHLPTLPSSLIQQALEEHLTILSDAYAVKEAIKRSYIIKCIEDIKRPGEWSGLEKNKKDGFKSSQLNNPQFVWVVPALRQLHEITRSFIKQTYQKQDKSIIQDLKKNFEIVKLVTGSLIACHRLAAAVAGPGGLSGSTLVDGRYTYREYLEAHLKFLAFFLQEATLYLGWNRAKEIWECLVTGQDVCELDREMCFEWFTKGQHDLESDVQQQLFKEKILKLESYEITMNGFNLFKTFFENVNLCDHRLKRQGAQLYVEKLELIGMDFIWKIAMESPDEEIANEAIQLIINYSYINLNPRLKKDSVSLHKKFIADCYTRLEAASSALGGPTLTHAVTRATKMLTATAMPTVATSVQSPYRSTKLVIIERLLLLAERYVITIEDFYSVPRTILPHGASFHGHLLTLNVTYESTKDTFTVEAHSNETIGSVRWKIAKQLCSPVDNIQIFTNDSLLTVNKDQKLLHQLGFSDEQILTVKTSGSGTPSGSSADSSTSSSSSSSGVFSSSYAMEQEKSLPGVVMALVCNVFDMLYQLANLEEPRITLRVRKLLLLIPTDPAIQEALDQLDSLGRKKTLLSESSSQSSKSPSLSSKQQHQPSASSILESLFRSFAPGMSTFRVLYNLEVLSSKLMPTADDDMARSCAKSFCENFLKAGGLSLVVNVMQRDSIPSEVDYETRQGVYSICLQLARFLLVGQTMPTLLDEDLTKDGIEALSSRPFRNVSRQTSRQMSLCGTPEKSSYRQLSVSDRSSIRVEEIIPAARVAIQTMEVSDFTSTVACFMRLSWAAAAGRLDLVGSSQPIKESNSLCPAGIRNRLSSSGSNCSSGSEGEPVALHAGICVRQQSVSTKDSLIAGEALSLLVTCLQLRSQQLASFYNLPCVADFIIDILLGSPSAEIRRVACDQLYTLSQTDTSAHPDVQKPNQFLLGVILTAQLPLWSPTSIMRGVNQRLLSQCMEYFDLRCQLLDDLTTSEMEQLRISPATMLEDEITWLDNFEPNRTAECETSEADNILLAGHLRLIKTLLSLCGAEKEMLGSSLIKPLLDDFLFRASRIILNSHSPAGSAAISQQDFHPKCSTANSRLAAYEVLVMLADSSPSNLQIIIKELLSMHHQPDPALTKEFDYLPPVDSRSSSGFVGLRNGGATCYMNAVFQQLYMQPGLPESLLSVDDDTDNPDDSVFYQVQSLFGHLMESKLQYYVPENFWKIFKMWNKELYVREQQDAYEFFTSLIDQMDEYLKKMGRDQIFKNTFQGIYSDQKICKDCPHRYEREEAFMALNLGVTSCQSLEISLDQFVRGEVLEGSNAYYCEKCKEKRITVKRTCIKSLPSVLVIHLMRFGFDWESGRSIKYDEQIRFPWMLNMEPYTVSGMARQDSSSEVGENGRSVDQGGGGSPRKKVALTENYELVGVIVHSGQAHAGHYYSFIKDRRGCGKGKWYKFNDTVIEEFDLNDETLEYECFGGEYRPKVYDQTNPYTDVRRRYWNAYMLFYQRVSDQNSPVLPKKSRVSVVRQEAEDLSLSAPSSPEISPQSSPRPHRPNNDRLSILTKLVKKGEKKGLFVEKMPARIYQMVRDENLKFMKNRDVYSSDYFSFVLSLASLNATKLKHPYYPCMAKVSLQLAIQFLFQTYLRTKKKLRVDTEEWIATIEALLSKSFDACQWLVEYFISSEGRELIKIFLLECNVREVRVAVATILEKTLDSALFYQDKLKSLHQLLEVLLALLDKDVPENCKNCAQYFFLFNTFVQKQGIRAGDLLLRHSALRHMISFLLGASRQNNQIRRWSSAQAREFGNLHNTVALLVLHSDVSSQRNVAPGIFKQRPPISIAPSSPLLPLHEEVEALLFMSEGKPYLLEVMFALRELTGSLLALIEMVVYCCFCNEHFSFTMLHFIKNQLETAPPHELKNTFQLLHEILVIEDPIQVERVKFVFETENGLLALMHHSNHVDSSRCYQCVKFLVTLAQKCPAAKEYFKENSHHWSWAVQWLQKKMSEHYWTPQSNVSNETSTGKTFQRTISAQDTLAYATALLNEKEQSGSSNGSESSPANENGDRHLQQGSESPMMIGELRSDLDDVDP
Method in brief: as §1

USP25 = target: T3, USP25 (UniProt Q9UHP3)
T3 sequence (whole entry): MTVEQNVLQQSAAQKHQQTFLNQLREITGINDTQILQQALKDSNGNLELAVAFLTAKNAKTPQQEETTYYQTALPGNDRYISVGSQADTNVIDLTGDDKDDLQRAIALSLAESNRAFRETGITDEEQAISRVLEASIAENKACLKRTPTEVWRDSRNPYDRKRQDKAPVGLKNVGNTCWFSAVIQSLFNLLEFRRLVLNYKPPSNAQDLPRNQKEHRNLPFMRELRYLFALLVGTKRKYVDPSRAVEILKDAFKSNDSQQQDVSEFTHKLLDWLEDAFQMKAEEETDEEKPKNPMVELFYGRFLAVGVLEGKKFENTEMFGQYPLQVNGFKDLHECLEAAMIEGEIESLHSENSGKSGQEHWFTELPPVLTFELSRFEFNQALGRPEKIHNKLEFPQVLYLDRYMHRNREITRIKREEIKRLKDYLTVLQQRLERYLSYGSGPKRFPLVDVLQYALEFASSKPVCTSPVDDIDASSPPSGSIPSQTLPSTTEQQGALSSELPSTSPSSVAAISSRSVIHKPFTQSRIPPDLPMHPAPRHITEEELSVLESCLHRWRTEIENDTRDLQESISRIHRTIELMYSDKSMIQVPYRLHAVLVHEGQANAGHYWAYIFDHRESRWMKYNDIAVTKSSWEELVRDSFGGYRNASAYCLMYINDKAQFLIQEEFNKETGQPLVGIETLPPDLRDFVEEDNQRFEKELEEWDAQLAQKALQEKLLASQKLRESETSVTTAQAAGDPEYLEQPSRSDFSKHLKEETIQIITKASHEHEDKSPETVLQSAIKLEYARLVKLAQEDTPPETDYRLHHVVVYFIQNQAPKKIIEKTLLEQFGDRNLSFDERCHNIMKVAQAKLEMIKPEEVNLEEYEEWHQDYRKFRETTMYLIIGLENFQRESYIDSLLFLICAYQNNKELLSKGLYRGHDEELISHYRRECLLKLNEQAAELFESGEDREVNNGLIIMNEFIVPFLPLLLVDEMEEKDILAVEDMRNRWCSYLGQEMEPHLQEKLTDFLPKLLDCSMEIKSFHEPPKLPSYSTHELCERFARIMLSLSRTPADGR
Method in brief: as §1

USP28 = target: T4, USP28 (UniProt Q96RU2)
T4 sequence (whole entry): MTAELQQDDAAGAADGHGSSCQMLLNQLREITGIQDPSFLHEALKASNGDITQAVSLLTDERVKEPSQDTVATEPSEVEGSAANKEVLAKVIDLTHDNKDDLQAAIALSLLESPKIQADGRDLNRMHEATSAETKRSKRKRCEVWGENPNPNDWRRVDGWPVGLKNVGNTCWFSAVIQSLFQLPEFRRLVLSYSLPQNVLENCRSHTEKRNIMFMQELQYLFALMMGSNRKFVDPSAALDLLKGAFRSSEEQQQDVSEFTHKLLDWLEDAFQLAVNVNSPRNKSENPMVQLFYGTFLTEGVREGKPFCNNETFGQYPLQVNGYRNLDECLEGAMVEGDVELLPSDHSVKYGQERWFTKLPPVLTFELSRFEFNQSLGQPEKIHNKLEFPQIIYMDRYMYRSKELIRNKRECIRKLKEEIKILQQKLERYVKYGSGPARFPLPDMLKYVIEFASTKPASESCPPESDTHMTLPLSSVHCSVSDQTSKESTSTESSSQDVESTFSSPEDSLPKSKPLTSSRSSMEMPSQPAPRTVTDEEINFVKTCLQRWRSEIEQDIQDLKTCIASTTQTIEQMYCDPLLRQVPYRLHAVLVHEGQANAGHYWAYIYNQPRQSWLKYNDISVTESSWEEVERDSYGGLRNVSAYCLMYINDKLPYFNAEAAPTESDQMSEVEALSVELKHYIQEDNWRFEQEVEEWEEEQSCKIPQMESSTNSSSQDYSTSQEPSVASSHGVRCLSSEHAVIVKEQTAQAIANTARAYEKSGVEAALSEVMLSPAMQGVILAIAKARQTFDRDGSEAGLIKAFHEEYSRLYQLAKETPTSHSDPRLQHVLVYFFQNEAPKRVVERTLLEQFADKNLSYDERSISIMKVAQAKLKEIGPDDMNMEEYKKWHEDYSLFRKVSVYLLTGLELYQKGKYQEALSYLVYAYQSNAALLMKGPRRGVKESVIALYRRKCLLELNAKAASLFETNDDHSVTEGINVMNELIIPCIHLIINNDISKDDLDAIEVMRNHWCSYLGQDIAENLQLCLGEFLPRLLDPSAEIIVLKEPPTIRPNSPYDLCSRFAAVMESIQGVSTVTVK
Method in brief: as §1

Measured: log2 ratio of Biotin-Ahx-Ub-VS probe labelling

O=C(CCl)NCc1ccc2c(c1)OCO2
inactive: USP19 -0.272 | USP22 -0.126 | USP24 -0.3 | USP25 -0.0121 | USP28 -0.566
